Bioassay records: PubChem BioAssay, several laboratories
In the library only some 4.6% were active in any assay of this set; here they are far more common.
ABHD5 PLIN5 PPI = ABHD5-PLIN5 protein interaction inhibition. inhibition, % at 4 µM. Q00G26+Q8WTS1. actives 0.78% (n = 360,000). AID 602281. Split G. princeps luciferase complementation, luminescence, 4 h;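 active means inhibition above the mean inhibition across every tested compound plus 3 SD, cut at about 22% in these data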;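 further: 0% = DMSO only wells and the 100% control is not disclosed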
KKLEB tox = counter-screen for CF NF-kB inhibitors: cytotoxicity | actives 0.36% (n = 360,000) | KKLEB CF airway cells viability, ATPlite luminescence, overnight; stronger effect = lower value; cells stimulated with P. aeruginosa culture filtrate | activity change (cytotoxicity), % at 5 µM | AID 602141;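 active means corrected activity change at or below -50% at 5 µM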
Mdm2 MdmX PPI = inhibitors of human Mdm2/MdmX interaction | O15151+Q00987 | SaOS-2 split-luciferase Mdm2/MdmX complementation, luminescence | inhibition, % at 8 µM | actives 3% (n = 330,000);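 active means inhibition of at least 50% at 8 µM in the primary screen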
Target sequence (O15151 whole entry, looked up): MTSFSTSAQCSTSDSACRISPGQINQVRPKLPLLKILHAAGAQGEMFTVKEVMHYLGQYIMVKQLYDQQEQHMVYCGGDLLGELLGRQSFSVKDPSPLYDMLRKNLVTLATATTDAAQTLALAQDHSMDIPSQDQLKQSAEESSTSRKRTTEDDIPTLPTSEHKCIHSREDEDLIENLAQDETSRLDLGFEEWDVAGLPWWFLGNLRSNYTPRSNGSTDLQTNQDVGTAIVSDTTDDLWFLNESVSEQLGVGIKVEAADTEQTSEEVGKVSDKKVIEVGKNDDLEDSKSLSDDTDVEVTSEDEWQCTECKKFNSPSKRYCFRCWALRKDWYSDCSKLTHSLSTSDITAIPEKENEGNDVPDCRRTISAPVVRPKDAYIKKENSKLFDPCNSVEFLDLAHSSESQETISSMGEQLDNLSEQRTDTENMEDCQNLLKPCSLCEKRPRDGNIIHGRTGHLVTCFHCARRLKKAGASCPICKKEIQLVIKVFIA
Target sequence (Q00987 whole entry, looked up): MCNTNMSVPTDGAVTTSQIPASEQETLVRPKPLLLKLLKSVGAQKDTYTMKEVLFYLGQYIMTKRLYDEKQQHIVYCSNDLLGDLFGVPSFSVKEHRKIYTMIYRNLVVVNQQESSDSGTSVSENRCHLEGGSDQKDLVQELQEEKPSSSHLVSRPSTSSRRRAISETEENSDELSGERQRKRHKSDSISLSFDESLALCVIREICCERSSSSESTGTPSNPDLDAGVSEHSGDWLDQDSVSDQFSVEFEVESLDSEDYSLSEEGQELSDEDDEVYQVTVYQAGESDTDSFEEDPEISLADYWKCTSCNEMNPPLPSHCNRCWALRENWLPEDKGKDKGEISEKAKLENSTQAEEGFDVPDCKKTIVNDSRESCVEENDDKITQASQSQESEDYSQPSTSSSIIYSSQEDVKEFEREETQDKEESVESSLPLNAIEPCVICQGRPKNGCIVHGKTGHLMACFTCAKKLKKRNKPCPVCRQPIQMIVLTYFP
Peg3 promoter = Peg3 promoter activity inhibition | inhibition, % at 20 µM | HeLa PEG-Prom luciferase reporter, luminescence, overnight | actives 1.7% (n = 360,000);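 active means inhibition of at least 50% at 20 µM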
HIF-2a block = blocks HIF-2a reporter activity | AID 624352 | actives 0.72% (n = 360,000) | inhibition, % at 18.8 µM | 786-0 RCC cells HIF-2a reporter, luciferase luminescence, overnight;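 active means inhibition of the luminescence signal of 40% or more relative to plate controls, in a single-dose primary screen at 18.75 µM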
CF NFkB inh = inhibitors of cystic fibrosis induced NF-kB; actives 0.86% (n = 360,000); inhibition, % at 5 µM; KKLEB NF-kB-GFP reporter, PAF-induced, GFP fluorescence overnight; AID 588850;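 active means at least 50% inhibition at 5 µM, scaled per plate between neutral and stimulator controls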;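 further: PAF is a Pseudomonas aeruginosa culture filtrate used as stimulus; plate controls were PAF-stimulated DMSO wells for no effect and unstimulated DMSO wells for full effect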
Mdm2 MdmX conf = human Mdm2/MdmX binding inhibition, confirmed. shares compounds with Mdm2 MdmX PPI. luminescent assay. inhibition, % at 8 µM. actives 55% (n = 10,000). AID 489028; in the data active means inhibition above about 40%
Full FLuc ctr = inhibits full-length luciferase, flagging false Mdm2/MdmX hits; AID 504607; SaOS-2 full-length luciferase counterscreen, luminescence; shares compounds with Mdm2 MdmX PPI; inhibition, % at 8 µM; actives 77% (n = 6,200);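 active means mean inhibition at 8 µM reaching about 37%, which flags the compound as non-specific, limit read from the data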;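 further: p53-null SaOS-2 cells with luciferase driven by a doxycycline-inducible promoter; compound on cells about two nights before reading with doxycycline added after day one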
Active calls of the source: *; . = no result shown.

SMILES	ABHD5 PLIN5 PPI	KKLEB tox	Mdm2 MdmX PPI	Peg3 promoter	HIF-2a block	CF NFkB inh	Mdm2 MdmX conf	others
COc1ccccc1Nc1c2c(nc3ccc(N)cc13)CCCC2	-0.9	-4.0	27.4	-8.2	22.7	22.0	.
CCCCCNC(=O)c1nc(-c2c(F)cccc2F)oc1-c1ccccc1	-9.8	.	.	.	-8.0	.	.
Cc1ccc(CNC(=O)CCc2c(C)nn(-c3ccc(N4CCOCC4)nn3)c2C)cc1	-7.5	14.7	-7.5	-10.3	-15.1	-15.7	.
O=C(C1CC(=O)N(c2ccc(F)c(Cl)c2)C1)N1CCOCC1 (stereo not drawn)	5.7	0.1	.	9.9	13.1	1.4	.
COc1ccc(Cl)cc1Nc1nc2ccc(C)cc2n2cnnc12	-5.1	-5.7	55.1*	20.6	14.5	-26.0	30.6
COC(=O)[C@@]12C[C@@H](CC(=O)NCc3cccc(C(F)(F)F)c3)C(=O)N(Cc3cccc4ccccc34)C1=CCC(C)(C)C2	-1.0	.	.	.	5.4	.	.
COc1ccc(NC(=O)c2c(N)no[n+]2[O-])cc1	-1.0	2.8	-20.7	-81.7	-97.7	22.1	.
CC(Oc1ccc(F)cc1Br)c1nc2ccccc2c(=O)[nH]1 (stereo not drawn)	5.1	-16.5	-18.8	-41.7	-118.0	6.6	.
CCN1CCN(CC(O)COC(c2ccccc2)c2ccccc2C)CC1 (stereo not drawn)	-0.2	8.6	-25.8	-2.7	14.6	3.0	.
C(=C1/CCCC2=C1Nc1ncnn1C2c1ccccc1)/c1ccccc1 (stereo not drawn)	.	.	75.7*	.	.	.	84.0*	Full FLuc ctr=11.2
O=C(NCc1ccccc1)Nc1cccn(Cc2c(F)cccc2Cl)c1=O	1.4	7.9	55.6*	9.5	-11.3	-1.1	43.4*	Full FLuc ctr=73.0*
CC(=O)N1CCN(S(=O)(=O)c2cccc(C(=O)OCC(=O)NCc3ccccc3Cl)c2)CC1	-0.1	-0.7	.	-1.0	0.6	-8.6	.
CCOC(=O)c1sc2nc(CSc3ccccc3)nc(NCCN(C)C)c2c1C	13.6	-9.6	51.2*	32.6	-8.8	16.0	15.8
CCCOc1ccc(C(=O)Nc2nc(C)c(Cc3ccc4c(c3)OCO4)s2)cc1	6.7	-32.3	47.9	-55.2	-112.8	9.5	.
COc1cccc(N=Nc2c(N)[nH]n3c(=O)cc(-c4ccccc4)nc23)c1	-1.8	18.7	61.7*	-5.6	9.6	-75.2	33.7
Cc1cccnc1NC(=O)c1ccc([N+](=O)[O-])o1	-3.7	-4.2	-0.1	-10.0	1.1	10.6	.
Cc1ccc2nc(-c3ccc(SCC(=O)Nc4nc(C)cs4)nc3)[nH]c2c1	-14.3	-6.6	-8.3	-226.3	-175.3	0.6	.
O=C(NCc1ccco1)c1cccc2c1C(=O)c1ccc(/C=C/c3ccccc3)cc1S2(=O)=O	17.9	-17.3	53.5*	-9.9	1.1	6.2	46.6*	Full FLuc ctr=68.8*
COc1ccc(CCNC(=O)c2ccc(Br)o2)cc1Br	-1.3	.	.	.	-29.7	.	.
Cc1ccc(C(=O)NCC(=O)N(C)Cc2ccc(Cl)cc2Cl)s1	2.2	-15.0	-0.4	-14.6	-16.4	3.6	.
N#Cc1ccc(C23CC4(C2)[C@H](CN(P(=O)(c2ccccc2)c2ccccc2)[C@@H]4c2ccccc2)C3c2ccc(Cl)nc2)cc1 (stereo partly drawn)	5.4	-16.4	56.1*	19.5	0.9	49.2	24.6	Full FLuc ctr=53.7*
Cc1nc2scc(-c3ccccc3)c2c(=O)n1N	-1.4	7.1	0.1	14.4	9.3	-4.5	.
CC(C)c1cccc(-c2ccc3c(c2)S(=O)(=O)c2cccc(C(=O)NCc4ccccc4)c2C3=O)c1	4.1	-19.4	59.0*	43.0	6.7	25.8	30.1
Cc1cc(Oc2ccc(-c3nnc(-c4ccccc4)o3)cc2[N+](=O)[O-])ccc1Cl	2.5	6.8	75.0*	25.4	-15.8	4.7	1.6
CCN(CC)c1ccc(/C=C/c2cccc[n+]2C)c(OC)c1	3.1	-13.8	90.9*	48.3	-4.1	-109.8	79.3*	Full FLuc ctr=37.9*
SMILES	ABHD5 PLIN5 PPI	KKLEB tox	Mdm2 MdmX PPI	Peg3 promoter	HIF-2a block	CF NFkB inh	Mdm2 MdmX conf	others
C#CCOCCOCCOCCNc1nc(N2CCN(C(=O)CCCCCCCCCCNC(=O)[C@H]([C@@H](C)CC)n3cc(CCCCCN)nn3)CC2)nc(N2CCN(C(=O)CCCCCCCCCCNC(=O)[C@H](CO)n3cc(CCCCCN)nn3)CC2)n1	39.4*	-6.5	89.7*	99.3*	-3.1	-21.6	0.8
CCCCC(CCCC)=N/N=C/c1c(O)n(CC)c2cc(C3=NNC(=O)CC3)ccc12	2.6	-1.1	58.1*	11.9	18.7	-39.3	9.2
CC1(C(=O)NS(=O)(=O)C2CC2)CCCN(C(=O)c2cc3ccccc3s2)C1 (stereo not drawn)	5.0	4.9	.	0.2	17.2	8.1	.
CCOc1ccc(C(=O)NC(=S)Nc2ncccc2C)cc1[N+](=O)[O-]	3.9	8.4	77.6*	41.4	-100.8	-19.8	7.8
Cc1onc(-c2ccccc2)c1C(=O)Nc1sc2c(c1C#N)CCC2	-15.4	-8.2	55.3*	21.8	-5.2	8.2	59.5*	Full FLuc ctr=48.8*
O=c1c2nncn2c2cc(C(F)(F)F)ccc2n1CCNc1ncc(C(F)(F)F)cc1Cl	0.4	-10.7	1.2	-5.7	25.8	-13.6	.
CCCn1c(=O)c(C(=O)NNS(=O)(=O)c2ccc(C)cc2)c(O)c2ccccc21	3.0	-2.8	50.9*	12.7	27.4	6.1	30.2	Full FLuc ctr=84.6*
O=c1[nH]c2ccc(Cl)cc2c(-c2ccccc2)c1SC(=S)N1CCOCC1	5.5	-7.5	52.7*	37.3	29.2	-16.9	51.5*	Full FLuc ctr=44.8*
O=C(Nc1ccc(Cl)c(S(=O)(=O)N2CCCC2)c1)c1cc(=O)[nH]c2ccccc12	2.0	-10.4	51.6*	19.9	6.6	-1.9	9.9
CC(Oc1ccc(Br)cc1)C(=O)Nc1ccc(S(=O)(=O)N(C)C2CCN(C)CC2)cc1 (stereo not drawn)	7.8	-9.2	58.7*	37.1	-5.5	21.6	38.9	Full FLuc ctr=76.0*
CCC[C@@H](CN[C@@H](CNC)[C@H](C)CC)NCC1CCC(C(C)(C)C)CC1 (stereo partly drawn)	7.4	-30.5	99.3*	102.1*	-3.1	9.1	99.8*	Full FLuc ctr=2.5
COc1cccc(NC(=O)COC(=O)C2CCCCC2)c1	0.1	-1.5	-10.0	-8.2	-0.4	-17.8	.
NCC(=O)Nc1ccc(Cl)cc1C(=O)c1ccc[nH]1	2.9	-6.2	63.5*	3.7	11.6	8.9	66.3*	Full FLuc ctr=40.4*
Cc1cc(C)nc(SCc2ccc(C(=O)N/N=C/c3cccc(O)c3O)cc2)n1	4.5	-24.4	74.9*	48.0	-10.6	44.9	67.8*	Full FLuc ctr=35.2
CCOCc1c(C(=O)NC2=Nc3ccccc3NC(CC)=C2C(=O)OCC)oc2ccccc12	-2.8	-98.8*	68.9*	65.5*	-9.4	86.2*	73.0*	Full FLuc ctr=64.8*
O=C(CCl)N1CCCC1c1ccc2c(c1)OCCO2 (stereo not drawn)	0.4	-15.3	75.1*	39.8	22.6	27.0	32.9	Full FLuc ctr=42.6*
